The source of these data is PubChem BioAssay (NCI).

About 83,000 compounds went through this panel and 20% of them were active in at least one assay; those are over-represented in the sample as a whole.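 Compound tested at a single concentration for 48 hours in 96-well plates; a percent growth value below 10 was scored as active.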 Activity calls are given as the source filed them.

The first experiment relates to SNB-19 CNS. Nature of the experiment: NCI-60 one-dose screen, 48 h (100 = growth as untreated, 0 = no growth, -100 = all killed). Particulars: 10 µM unless noted.
Consider `O=C1Nc2ccc(Br)cc2/C1=N/c1n[nH]c(=S)s1`, for which the growth was 101% (inactive). For `CCN(c1ccc(Cl)cc1)c1nc(-c2ccc([N+](=O)[O-])cc2)cs1`, the growth was 95.4% (inactive).

For the compound `C=C(C)[C@@H]1CC[C@]2(C)[C@H](CC=C3[C@@H]4[C@H](C)[C@@H](C)CC[C@]4(CO)CC[C@]32C)[C@@]1(C)CCCN`, the growth was 72.3% (inactive).

With `O=C(/C=C(/C=C/c1cccc2[nH]ccc12)OB(F)F)/C=C/c1cccc2[nH]ccc12`, the growth is -7.8% (active).

Turning to `CCN1CC(=O)N(/N=C2\C(=O)Nc3ccccc32)C1=S`, the growth is 91.9% (inactive). For the compound `CCN1CCN(c2cc(C(=O)Nc3nc(-c4cc(OC)c(OC)c(OC)c4)cs3)cc(C(F)(F)F)c2)CC1`, the growth was 80.7% (inactive). Regarding `COc1ccc(-c2nc(/C=C3\SC(=NCc4ccccc4)NC3=O)c3ccccn23)cc1`, the growth was 16% (inactive). The same measure, in the same setting: next, `CCOC(=O)C(=Cc1cccc(Br)c1)C(=O)OCC`: 50.9% (inactive). Turning to `N#CC1=C(N)Oc2c(sc3c(F)cccc23)C1c1ccc(F)cc1` (configuration not stated), the growth is 27.3% (inactive). On the same count and under the same terms, then `CCOc1nc(-c2ccccc2)cc2c(O)c(C(=O)NN)[nH]c(=O)c12`, with 106% (inactive); and `O=C1c2cccc(NCCN=Cc3cc(O)ccc3O)c2C(=O)c2c(NCCN=Cc3cc(O)ccc3O)cccc21`, with -22.4% (active); and `C=CCn1cc(-c2nc3ccccc3s2)c2cc(-c3ccc4c5c(cccc35)C(=O)N(N)C4=O)ccc21`, with 97.2% (inactive).

Take `CCOC(=O)CNP(=O)(OC[C@@H](Cc1ccccc1)NC(=O)c1cc2ccccc2s1)Oc1ccccc1` (some centres not stated): the growth is 87.7% (inactive). As for `CCC(=C(c1ccc(OCCN2CCCC2)cc1)c1ccc(OCCN2CCCC2)cc1)c1ccc(Cl)cc1`, the growth is -19% (active). The same measure, in the same setting: next, `Oc1c(Cl)cc(Cl)c2ccc(Cn3cc(-c4ccc(C(F)(F)F)cc4)nn3)nc12`: 93.3% (inactive); `O=C(NCCCCNC(=O)OCc1ccc2c(Cl)cc(Cl)c(O)c2n1)OCc1ccc2c(Cl)cc(Cl)c(O)c2n1`: 62.7% (inactive). Same read-out and setting: then `CCN(CC)CCNC(=O)c1cn2ncnc(Oc3ccc(NC(=O)Nc4ccc(Cl)c(C(F)(F)F)c4)c(F)c3)c2c1C`, with -48% (active).

In another experiment the test system is U251 CNS. Described as above. The settings on record: 10 µM unless noted.
In the case of `COc1cc(OC)cc(C2=C3CC[C@@H]4[C@H](CC[C@]5(C)C(=O)CC[C@@H]45)C3=CC3C(O)c4cccnc4N4C(=O)COC234)c1` (some centres not stated), the growth was 93.8% (inactive). Still for that read-out and setting: next, `CC(=O)Cc1nsc(NC(=O)c2cc(-c3cc(Cl)cc(Cl)c3)oc2C)n1`: 93.2% (inactive). Take `CCOC(=O)c1cn2ncnc(Oc3ccc(NC(=O)NC4CCCCC4)c(Cl)c3)c2c1C`: the growth was 49.3% (inactive). The same measure, in the same setting: then `Cc1nnc(NC(=O)c2nc(S(=O)(=O)Cc3ccc(F)cc3)ncc2Cl)s1`, with 62.2% (inactive); and `C#CCOc1ccc2ncnc(Nc3ccc(NC(=O)CCl)cc3)c2c1`, with -83.7% (active); and `CCOC(=O)C#Cc1c(C(=O)OCC)nnn1[C@@H]1O[C@H](CO)[C@H]2OC3(CCCCC3)O[C@H]21`, with 104% (inactive). Still for that read-out and setting: next, `C/C(=N/O)c1ccc(F)cc1`: 83.2% (inactive); `CCOC(=O)Cn1c(O)c(N=Nc2ccc(S(N)(=O)=O)cc2)c2cc(Br)ccc21`: 86.2% (inactive). Still for that read-out and setting: then `Cc1nc(N2CCOCC2)sc1S(N)(=O)=O`, with 92.9% (inactive); and `COc1ccc(OC)c(C(=O)/C=C/c2cc3c(c(OC)c2OC)OCO3)c1`, with 50.4% (inactive); and `O=c1oc2ccccc2cc1C1=NN=C(SCc2ccccc2)SC1`, with 92.2% (inactive). Turning to `COc1ccc(C(=S)N2CCN(c3ccccc3Cl)CC2)cc1OC`, the growth is 102% (inactive).

Consider `Cc1ccc(/C=C2\CN(C(=O)OC(C)(C)C)C/C(=C\c3ccc(C)cc3)C2=O)cc1`, for which the growth is 12.4% (inactive).

In the case of `O=C(Nc1nn(-c2ccc(Cl)cc2Cl)nc1-c1ccccc1)c1ccccc1`, the growth is 93.6% (inactive). Regarding `CCN(CC)c1ccc(/C=C/C(=O)c2ccc(Nc3nc(Nc4ccccc4)nc(Nc4ccccc4)n3)cc2)cc1`, the growth is 43.4% (inactive). `COC(=O)[C@H]1CCCN1C[C@@H](O)CN1C(=O)/C(=C\c2cc(OC)c(OC)c(OC)c2)c2ccccc21`: the growth is 87.3% (inactive). Same read-out and setting: next, `CN(C)c1ccc(Nc2cc(-c3cccc(OC(F)(F)F)c3)nc3ccc(N4CCCC4)cc23)cc1`: -59.2% (active); `O=C(Nc1cc(Cl)ccc1O)c1ccc(Nc2ccnc(C(F)(F)F)c2)cc1`: 31.7% (inactive). On to `COc1cc(OC)c2sc(-c3ccc(-n4cncc4-c4ccc(OC)c(OC)c4)cc3)nc2c1`, for which the growth is 46% (inactive).

Regarding `O=C1c2cccnc2C(=O)c2c1c(C(=O)NCCCN1CCCCC1)c1ccccn21`, the growth is -48.4% (active). Regarding `CCOC(=O)c1ccc2[nH]c(O)c(C(=Nc3ccc(N(C)C(=O)CN4CCN(C)CC4)cc3)c3ccccc3)c2c1`, the growth is -86.4% (active).

Take `CCN1C(=O)N(CC)C2C1NN=c1s/c(=C\c3cccc([N+](=O)[O-])c3)c(=O)n12` (configuration not stated): the growth is 13.7% (inactive).

In the case of `CC1=C(Nc2ccc(N3CCN(C)CC3)cc2)C(=O)c2cncnc2C1=O`, the growth was 83.6% (inactive). For the compound `O=C1Nc2ccc(Br)cc2/C1=N/c1n[nH]c(=S)s1`, the growth is 96.2% (inactive). Same read-out and setting: then `CCN(c1ccc(Cl)cc1)c1nc(-c2ccc([N+](=O)[O-])cc2)cs1`, with 102% (inactive); and `C=C(C)[C@@H]1CC[C@]2(C)[C@H](CC=C3[C@@H]4[C@H](C)[C@@H](C)CC[C@]4(CO)CC[C@]32C)[C@@]1(C)CCCN`, with -74.3% (active); and `O=C(/C=C(/C=C/c1cccc2[nH]ccc12)OB(F)F)/C=C/c1cccc2[nH]ccc12`, with -87% (active). Still for that read-out and setting: next, `CCN1CC(=O)N(/N=C2\C(=O)Nc3ccccc32)C1=S`: 99.2% (inactive); `CCN1CCN(c2cc(C(=O)Nc3nc(-c4cc(OC)c(OC)c(OC)c4)cs3)cc(C(F)(F)F)c2)CC1`: 60.9% (inactive). Take `COc1ccc(-c2nc(/C=C3\SC(=NCc4ccccc4)NC3=O)c3ccccn23)cc1`: the growth was -43.6% (active). Same read-out and setting: next, `CCOC(=O)C(=Cc1cccc(Br)c1)C(=O)OCC`: 26.8% (inactive); `N#CC1=C(N)Oc2c(sc3c(F)cccc23)C1c1ccc(F)cc1` (configuration not stated): 22.2% (inactive). On the same count and under the same terms, then `CCOc1nc(-c2ccccc2)cc2c(O)c(C(=O)NN)[nH]c(=O)c12`, with 106% (inactive); and `O=C1c2cccc(NCCN=Cc3cc(O)ccc3O)c2C(=O)c2c(NCCN=Cc3cc(O)ccc3O)cccc21`, with -43.8% (active).

On to `C=CCn1cc(-c2nc3ccccc3s2)c2cc(-c3ccc4c5c(cccc35)C(=O)N(N)C4=O)ccc21`, for which the growth was 104% (inactive). As to `CCOC(=O)CNP(=O)(OC[C@@H](Cc1ccccc1)NC(=O)c1cc2ccccc2s1)Oc1ccccc1` (some centres not stated), the growth was 66.5% (inactive). For the compound `CCC(=C(c1ccc(OCCN2CCCC2)cc1)c1ccc(OCCN2CCCC2)cc1)c1ccc(Cl)cc1`, the growth was -77.4% (active).

Regarding `Oc1c(Cl)cc(Cl)c2ccc(Cn3cc(-c4ccc(C(F)(F)F)cc4)nn3)nc12`, the growth was 99.8% (inactive). On the same count and under the same terms, next, `O=C(NCCCCNC(=O)OCc1ccc2c(Cl)cc(Cl)c(O)c2n1)OCc1ccc2c(Cl)cc(Cl)c(O)c2n1`: 9.05% (active); `CCN(CC)CCNC(=O)c1cn2ncnc(Oc3ccc(NC(=O)Nc4ccc(Cl)c(C(F)(F)F)c4)c(F)c3)c2c1C`: -48.6% (active).
